Assay results published in publication PMC5540273 (PLoS ONE, 2017).

What was measured:
Conditions in all cases: concentration: 1 μM, replicates: in singlicate; n = 1
CDC2L2 = system: CDC2L2
CDC2L5 = system: T1, CDC2L5
T1 construct: gene CDK13

CDK11 = system: T2, CDK11
T2 construct: gene CDK19

CDK2 = system: CDK2
CDK3 = system: CDK3
CDK4-cyclinD1 = system: CDK4-cyclinD1
CDK4-cyclinD3 = system: CDK4-cyclinD3
CDK4 = system: CDK4
CDK5 = system: CDK5
CDK7 = system: CDK7
CDK8 = system: CDK8
CDK9 = system: CDK9
CDKL1 = system: CDKL1
CDKL2 = system: CDKL2
CDKL3 = system: CDKL3
CDKL5 = system: CDKL5
CHEK1 = system: CHEK1
CHEK2 = system: CHEK2
CIT = system: CIT
CLK1 = system: CLK1
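Also: KINOMEscan kinase panel screen.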

Structure (SMILES)	%Inh (CDC2L2) [%]	%Inh (CDC2L5) [%]	%Inh (CDK11) [%]	%Inh (CDK2) [%]	%Inh (CDK3) [%]	%Inh (CDK4-cyclinD1) [%]	%Inh (CDK4-cyclinD3) [%]	%Inh (CDK4) [%]	%Inh (CDK5) [%]	%Inh (CDK7) [%]	%Inh (CDK8) [%]	%Inh (CDK9) [%]	%Inh (CDKL1) [%]	%Inh (CDKL2) [%]	%Inh (CDKL3) [%]	%Inh (CDKL5) [%]	%Inh (CHEK1) [%]	%Inh (CHEK2) [%]	%Inh (CIT) [%]	%Inh (CLK1) [%]
O=C(Nc1n[nH]c2nc(-c3ccccc3O)ccc12)C1CC1 [SB-711880]	0	11	0	37	22	25	17	0	0	7	0	0	42	98.5	17	0	3	0	0	66
Cl.O=C(Nc1ccc(Oc2ccc3[nH]c(NC(=O)c4ccco4)nc3c2)cc1)Nc1cc(C(F)(F)F)ccc1F [GW683134]	1	0	88	0	9	0	0	4	0	78	86	5	8	85	0	0	21	0	96.7	63
CN1CCN(Cc2ccc(NC(=O)Nc3ccc(N(C)c4ccnc(Nc5ccc(CS(C)(=O)=O)cc5)n4)cc3)cc2)CC1.Cl [GW827654]	38	99.8	60	16	0	50	97.8	65	58	53	60	50	71	99.8	99.6	0	0	78	23	42
Cc1ccc(-c2ccc3occ(-c4ccc(S(C)=O)cc4)c3c2)nn1 (centres unmarked)	0	24	29	36	4	0	0	0	0	0	0	0	35	0	13	0	0	11	0	0
Cc1ccc(NC(=O)c2cccc(N3CCCCC3)c2)cc1-c1ccc(C(=O)NCC2CC2)cc1 [GSK1917008]	8	0	8	2	8	0	1	0	2	0	10	0	7	16	0	7	100	0	86	22
Cc1ccccc1CC(=O)N1CCc2cc(-c3cn(C)c4ncnc(N)c34)ccc21 [GSK2603346]	3	0	81	6	2	0	0	29	0	0	83	0	0	17	0	0	18	0	32	15
O=C(Nc1c(F)cccc1F)c1cc(C(=O)c2ccccc2F)c[nH]1 [GSK1326180]	0	0	6	0	16	33	0	14	0	0	14	0	0	7	0	0	0	11	5	22
CCOc1nccc(-c2c(-c3ccc(F)cc3)ncn2C2CCNCC2)n1 [SB-249175]	13	34	12	5	0	33	10	26	12	24	25	1	1	0	17	7	0	16	10	0
Cn1cc(-c2ccc3c(c2)CCN3C(=O)Cc2cc(F)cc(F)c2F)c2c(N)ncnc21 [GSK2634140]	19	0	86	8	45	0	0	26	0	0	88	3	8	29	0	3	9	0	36	16
COc1ccc(NC(=O)c2ccoc2)cc1-c1ccc(C(=O)NCC2CC2)cc1 [GW810437]	6	16	11	0	2	0	0	15	0	26	38	16	11	0	2	6	0	0	0	0
